Source: PubChem (National Center for Advancing Translational Sciences (NCATS))
VP16 counter: counter-screen for ROR gamma inhibitors: Gal4-VP16 reporter; Drosophila S2 Gal4-VP16 UAS-luciferase, luminescence, 20 h; Potency, µM (highest dose often 53.6 µM), for inactives: at the highest dose activity, negative = inhibition, usual class: inhibitors; 3.5% of 310,000 active; AID 2546;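 further: Gal4-VP16 expression switched on by copper sulfate through the metallothionein promoter; potency means the concentration at half of the fitted maximal effect; nearly all actives have a fitted effect of over 50% in size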
DT40 TDP1 no CPT: qHTS for Inhibitors of human tyrosyl-DNA phosphodiesterase 1 (TDP1): qHTS in cells in absence of CPT; DT40 Tdp1-/- hTDP1 cells, no CPT, ATP luminescence, 48 h; Potency, µM (series often up to 46.2 µM), inactives show at the top dose activity change, negative = growth inhibition, most hits filed as inhibitors; 15% of 420,000 active; AID 686978, 2013; further: potency means the concentration at half of the fitted maximal effect; nearly all actives have a fitted effect of over 55% in size
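Compound effects on proliferation are scored in DT40 Tdp1-/-;hTDP1 cells in the absence of CPT. ATP levels (CellTiter-Glo luminescence) are recorded after a ≥48 hr, 37 °C incubation.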
RORgamma inh: ROR gamma (mouse) transcription inhibition; Potency, µM (top dose mostly 53.6 µM), for inactives: at the top dose activity change, negative = inhibition, usual class: inhibitors; P51450; Drosophila S2 Gal4-RORgamma UAS-luciferase reporter, 20 h; AID 2551; 5.4% of 310,000 active; further: potency means the concentration at half of the fitted maximal effect; nearly all actives have a fitted effect of over 60% in size
Target sequence (P51450 whole entry, looked up, the tested form may be a part): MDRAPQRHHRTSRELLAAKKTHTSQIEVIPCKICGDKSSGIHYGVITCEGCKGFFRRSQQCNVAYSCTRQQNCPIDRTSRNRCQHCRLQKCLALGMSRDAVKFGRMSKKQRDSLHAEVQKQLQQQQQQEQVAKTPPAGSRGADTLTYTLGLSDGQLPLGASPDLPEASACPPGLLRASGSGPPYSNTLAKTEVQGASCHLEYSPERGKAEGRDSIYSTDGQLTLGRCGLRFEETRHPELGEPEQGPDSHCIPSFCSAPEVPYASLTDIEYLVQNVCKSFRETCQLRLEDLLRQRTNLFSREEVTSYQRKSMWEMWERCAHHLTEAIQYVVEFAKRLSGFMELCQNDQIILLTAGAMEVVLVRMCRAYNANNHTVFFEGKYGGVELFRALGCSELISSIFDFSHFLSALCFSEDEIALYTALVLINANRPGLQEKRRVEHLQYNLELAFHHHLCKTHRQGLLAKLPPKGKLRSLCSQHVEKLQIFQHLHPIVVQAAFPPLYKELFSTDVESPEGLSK
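Drosophila S2 cells stably expressing Gal4-DBD/mouse RORγ fusion under metallothionein promoter plus UAS-luciferase; compound 1 h, then 700 uM CuSO4 induction for 20 h at ambient temperature; inhibition read as reduced luminescence.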
ELG1 DNA repair: blocks ELG1-dependent DNA repair in HEK293T cells; AID 504467; Potency, µM (highest dose often 46.1 µM), inactives show top-dose activity change, negative = inhibition, actives largely listed as inhibitors; 2.3% of 330,000 active; HEK293T ELG1-luciferase reporter, luminescence, 16 h; DNA damage induced by 5-fluorouridine; further: potency means the concentration at half of the fitted maximal effect; nearly all actives have a fitted effect of over 55% in size
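Overnight (16 hr) co-exposure of 2,000 cells/well to 5-fluorouridine and compound at 37 °C preceded detection. Luciferase was quantified via ONE-Glo luminescence; loss of signal denotes inhibition.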
IL1B secr inh: inhibitors of inflammasome signaling (IL-1 beta secretion) | THP-1 LPS/ATP IL-1B secretion, AlphaLISA, 16 h; hits give low values | activity change, % at 57.5 µM | 4.7% of 360,000 active | AID 743279; in the data active means activity change below about -50%; inconclusive means mostly about -30% to -49%
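Secreted IL-1B measured by AlphaLISA bead assay after 16 h compound exposure of THP-1 cells; compounds (final up to 57.5 uM) added 1 h before LPS (250 ng/mL) and ATP (1.25 mM) stimulation; lower signal means less secretion.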
TDP1 cell CPT: DT40-hTDP1 cell growth loss with CPT | chicken DT40 Tdp1-/-;hTDP1 cells + 20 nM CPT, ATP luminescence, 48 h | Potency, µM (doses to about 46.2 µM), for the others: at the top dose activity change, negative = growth inhibition, usual class: inhibitors | 12% of 420,000 active; further: potency means the concentration at half of the fitted maximal effect; nearly all actives have a fitted effect of over 55% in size
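Cell growth measured by CellTiter-Glo luminescence after a minimum 48 h, 37 C compound exposure with 20 nM CPT in Tdp1-knockout DT40 cells stably expressing hTDP1, seeded 400/well; qHTS titration format.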
The depositor's hits bear a star; u = inconclusive; x = not tested or not shown; [ ] = dose if it differs, or a comment. Shown are actives, neighbours in structure and some others; about 21% of the full set was active somewhere. Unless noted, the call rests on the fitted dose curve; in most records, active means well fitted curve in the direction sought with a large enough effect; inconclusive means small, poorly fitted or top-dose-only effect, or another doubt; inactive means no such curve, though single readings can be large; an effect the other way counts as inactive or inconclusive. On the % scale 0 is the no-effect control and ±100 the full control effect.

SMILES | VP16 counter | DT40 TDP1 no CPT | RORgamma inh | ELG1 DNA repair | IL1B secr inh | TDP1 cell CPT
O=C1NN(c2ccccc2)C(=O)/C1=C\c1coc2ccc(O)cc2c1=O | 1% | 21µM* | -28% | 11% | -25 | 16µM*
O=C(Nc1cccc(S(=O)(=O)N2CCCCC2)c1)c1ccc([N+](=O)[O-])o1 | u | 4.1µM* | 10µM* | u | -92* | 6.5µM*
C=CC[C@@H](Cc1ccc(F)cc1)C(=O)OC[C@H]1CCCN1C(=O)[C@@H](CC=C)CC(=O)N[C@H](CO)Cc1ccccc1 | x | u | x | u | -16 | u
c1ccc(-c2nc3cccnc3nc2-c2ccccc2)cc1 | x | -24% | x | x | 14 | -19%
C=CCN(c1ccccc1Cl)S(=O)(=O)c1cccc(C(=O)NCCc2ccc(OC)cc2)c1 | -15% | 21µM* | 27% | u | 0 | u
CCOC(=O)C1CCCN(C(=O)COc2ccc(C(=O)c3ccccc3)cc2)C1 (stereo not given) | x | 23µM* | x | u | 9 | 23µM*
COc1ccc(NC(=S)N2CCC(C(=O)c3ccc(Cl)cc3)CC2)cc1 | x | 11% | x | x | 8 | 6%
CN(CC(=O)N1CCN(c2cccc(Cl)c2)CC1)S(=O)(=O)c1cnc[nH]1 | -1% | 3% | -12% | 0% | 5 | 3%
Cc1cc(NC(=O)c2ccc(NC(=O)C3CCCO3)cc2)ccc1Br (stereo not given) | -9% | 23µM* | -17% | 20% | 59 | u
Cc1ccccc1S(=O)(=O)Nc1nc2ccccc2nc1N1CCc2ccccc2C1 | u | u | 0% | -10% | 7 | -25%
COc1ccc(Nc2nc(-c3sc(N)nc3C)cs2)cc1 | 19% | u | -11% | u | -29 | u
Cc1ccc(-c2cc(C(F)(F)F)n3ncc(C(=O)N4CCCc5ccccc54)c3n2)cc1 | 3% | -10% | -21% | 16% | 3 | -28%
Cc1cccc2sc(NNC(=O)c3ccc(S(=O)(=O)N4CC(C)CC(C)C4)cc3)nc12 (stereo not given) | 1.4µM* | 7.3µM* | 0.71µM* | u | 122 | 13µM*
COc1ccc2ccc(=O)oc2c1CC(=O)C(C)C | x | 6% | x | 16% | -4 | 1%
CCC1OC(=O)C(C)[C@@H](O[C@H]2C[C@@](C)(OC)C(O)C(C)O2)C(C)[C@@H](O[C@@H]2OC(C)CC(N(C)C)C2O)[C@](C)(O)CC(C)/C(=N\OCOCCOC)[C@H](C)C(O)[C@]1(C)O (stereo not given in full) | 7% | -16% | 7% | x | x | -17%
COc1ccccc1/C=C1\C(=O)Nc2ccccc21 | u | 21µM* | 8% | u | -16 | u
CN(CCO)c1cccc2c1S(=O)(=O)N[C@H](Cc1ccccc1)CO2 | x | -18% | x | x | -7 | -13%
Cc1ccccc1Cc1c(C)nc2nc(SCC(=O)NCCCN3CCCC3)nn2c1C | 1% | -4% | 6% | 3% | -21 | -14%
O=C(Nc1ccc(-c2nc3ccccc3[nH]2)cc1)C1CCCO1 (stereo not given) | 7.1µM* | 15µM* | 1% | u | -15 | 18µM*
CN(Cc1ccccc1)C(=O)c1cccc(NC(=O)Cc2ccc(NC(=O)C3CCN(C(=O)CCc4ccccc4)CC3)cc2)c1 | x | 16µM* | x | x | -3 | u
CCN(CC)CCN(C(=O)c1ccc2c(c1)OCCO2)c1nc2ccc(C)cc2s1 | -1% | -24% | -4% | u | -51* | u
CC(=O)N1CCN(c2nc(C)nc3sc4c(c23)CCC(C)C4)CC1 (stereo not given) | 2% | -22% | -8% | -7% | -20 | -20%
CCOC(=O)N1CCC(NC(=O)CC2C(=O)NCCN2Cc2ccccc2)CC1 (stereo not given) | -2% | 1% | 3% | 0% | 5 | -13%
CCN(CC)CCn1c(=S)[nH]c2ccc(Cl)cc2c1=O | u | -19% | u | 0% | -10 | -1%
COC(=O)[C@@]1(Cc2ccc(F)cc2)[C@H]2c3cc(C(=O)N4CCCC4)n(CCN4CNCC4=O)c3C[C@H]2CN1C(=O)c1ccccc1 | -15% | x | 17% | x | x | x
SMILES | VP16 counter | DT40 TDP1 no CPT | RORgamma inh | ELG1 DNA repair | IL1B secr inh | TDP1 cell CPT
O=C(c1cc2cc(F)ccc2[nH]1)N1CCC(Cc2ccccc2)CC1 | -3% | -30% | 44% | 7% | 17 | 3%
CC1(C)Cc2c(sc3ncn(N)c(=N)c23)CO1 | -1% | -3% | -26% | -14% | -1 | -13%
C#CCN(C[C@H]1[C@H](OC(=O)NCC2CCCCC2)[C@H](OC(=O)NCC2CCCCC2)C[C@H]2C(=O)N(c3ccccc3)C(=O)[C@@H]12)S(=O)(=O)c1ccc(C)cc1 | x | u | x | x | -3 | -16%
COc1ccccc1OCC(=O)c1[nH]c(C)c(C(C)=O)c1C | u | 12µM* | u | u | -10 | 15µM*
O=C(NC1CCN(C(=O)Nc2cccc(Cl)c2)CC1)c1ccccc1 | -7% | u | -27% | -5% | -9 | -20%
CC12CCC(C(=O)Nc3cc(Cl)ccc3Cl)(C(Br)C1=O)C2(C)C (stereo not given) | -10% | u | u | -4% | 237 | 0%
CN(C)Cc1csc(NC(=O)Nc2ccccc2Cc2ccccc2)n1 | x | u | x | x | -17 | u
O=C(NC1CCCCC1)c1ccc([N+](=O)[O-])o1 | -3% | u | -18% | u | x | u
COc1ccc(CCNC(=O)Cn2c(=O)c3cccn3c3ccccc32)cc1OC | x | 23µM* | x | x | x | u
Cc1ccc(-n2c(C)cc(C(=O)COc3cccnc3[N+](=O)[O-])c2C)cc1 | u | 10µM* | u | u | -3 | 18µM*
CC(C)(Oc1ccc(Cl)cc1)C(=O)NC1CCN(Cc2ccccc2)CC1 | x | 18µM* | x | 0% | u | u
CCCCCC(=O)N1C[C@@H](O)[C@H](n2cc(COC(=O)c3ccccc3)nn2)C[C@@H]1c1ccc(Cl)cc1 | x | -22% | x | x | -7 | -17%
CCn1c(SCC(=O)NCc2ccco2)nnc1-c1ccc(N(C)C)cc1 | x | -17% | x | x | x | -11%
CCN(CC(=O)Nc1ccc(OC)cc1)C(=O)C1CC(=O)N(Cc2ccccc2)C1 (stereo not given) | x | -17% | x | x | 16 | 0%
C/C(=N\NC(=O)c1cccnc1)c1ccccc1 | 5% | 3% | 16% | u | -5 | -4%
COC(=O)[C@@]12CCCN1[C@H](c1ccc(SC3CCCCC3)cc1)[C@H]1C(=O)N(C)C(=O)[C@H]12 | x | 16µM* | x | -12% | 24 | u
C=CC[n+]1c(-c2ccc(OC)c(OC)c2)csc1NNC(=O)Nc1ccccc1 | u | 6.5µM* | 10µM* | u | -75* | 7.3µM*
O=C(CSc1nc2ccc(Nc3nc(N4CCCC4)nc(N4CCCC4)n3)cc2s1)NCc1ccco1 | 9% | 6.5µM* | 9% | u | 0 | 5.8µM*
Cc1c2ccccc2nc2c(F)c(NC(C)C)c(F)c(F)c12 | u | u | -30% | u | -53* | u
CC(Sc1n[nH]c(N)n1)C(=O)Nc1cccc2ccccc12 (stereo not given) | x | -24% | x | 12% | 8 | u
